This passage reports Potency, IC50 (viability decrease) and outcome results from PubChem BioAssay (NCATS).

The nature of assay [1]: Identifying Small Molecule Inhibitors of Pancreatic Cancer Stem Cells (SN12C, Adherent) (AID 1259358; active = well fitted curve in the direction sought with a large enough effect; an effect the other way counts as inactive or inconclusive;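 note: cell survival measured after 48 h of compound exposure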; note: potency is the fitted concentration of half-maximal effect). Summed up: (§1)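 Spheroids grown 14 days in stem cell media on hydrogel-coated nonadherent plates; 2D lines seeded directly. Compounds added after 4 h attachment, 48 h at 37C, 5% CO2; CellTiter-Glo luminescence normalized to DMSO (no inhibition) and no-cell wells (full inhibition).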

Assay [2] in a line: P-glycoprotein substrates identified in KB-8-5-11 adenocarcinoma cell line, qHTS therapeutic library screen (AID 1346987; active = well fitted curve in the direction sought with a large enough effect; an effect the other way counts as inactive or inconclusive; note: nearly all actives have a fitted effect of over 65% in size; note: potency is the fitted concentration of half-maximal effect). The method in brief:
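KB-8-5-11, a colchicine-selected P-gp-overexpressing KB-3-1 subline, was grown without colchicine for the assay. Cells were seeded at 500 cells/well, dosed in concentration-response and incubated 72 h at 37 degree C, 5% CO2. Viability was read by CellTiter-Glo luminescence.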

The nature of assay [3]: Identifying Small Molecule Inhibitors of Pancreatic Cancer Stem Cells (A278, Adherent) (AID 1259361; active = well fitted curve in the direction sought with a large enough effect; an effect the other way counts as inactive or inconclusive;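 note: viability read after 48 h compound exposure; nearly all actives have a fitted effect of over 35% in size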). Summed up: as §1
Assay [4] is described as follows: Identifying Small Molecule Inhibitors of Pancreatic Cancer Stem Cells (Panc1, Adherent) (AID 1259362; active = well fitted curve in the direction sought with a large enough effect; an effect the other way counts as inactive or inconclusive;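 note: compound exposure lasted 48 h before the viability read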). As to conditions: Potency: viability. The method in brief: as §1
Assay [5] can be described thus: P-glycoprotein substrates identified in KB-3-1 adenocarcinoma cell line, qHTS therapeutic library screen (AID 1346986; active = well fitted curve in the direction sought with a large enough effect; an effect the other way counts as inactive or inconclusive; note: nearly all actives have a fitted effect of over 60% in size). The method in brief: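 KB-3-1 parental and colchicine-selected P-gp-overexpressing KB-8-5-11 cells (colchicine omitted during assay), 500 cells/well, dosed in dose-response for 72 h at 37 °C; CellTiter-Glo luminescence. Cytotoxic: curve class -1.1 to -2.4, max response >50%, AC50 < 10 uM.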
On the technique in general: In qHTS, concentration-response curves come from the screen itself.

Assay [6] in a line: Natriuretic polypeptide receptor (hNpr1) antagonism - Pilot counterscreen GloSensor control cell line (AID 1347045). Note: series mostly up to about 38 µM. Summed up: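 HEK293 cGMP GloSensor cells preloaded 2 h with 2% GloSensor reagent, then compound 30 min before baseline luminescence read. Stimulated with 50 uM sodium nitroprusside, 20 min at room temperature, then read again; counterscreen for Npr1 antagonism.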
Background: Counterscreens check selectivity or assay interference.

In assay [7] the target is Atrial natriuretic peptide receptor 1 (Homo sapiens) (UniProt P16066). Nature of the assay: Natriuretic polypeptide receptor (hNpr1) antagonism - Pilot screen (AID 1347049).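 Note: agonist-evoked cGMP luminescence read 20 min after hNppA addition; series mostly up to about 58 µM.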 The method in brief: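 HEK293 cells expressing hNpr1 and GloSensor cGMP luciferase, 1500/well, loaded with 2% GloSensor reagent 2 h, compound 30 min at room temperature; luminescence read before and 20 min after 0.1 nM hNppA stimulation.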

The target of assay [8] is Atrial natriuretic peptide receptor 2 (Homo sapiens) (UniProt P20594). Nature of the assay: Natriuretic polypeptide receptor (hNpr2) antagonism - Pilot subtype selectivity assay (AID 1347050). Note: potency is the fitted concentration of half-maximal effect. The method in brief: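 HEK293 cells expressing hNpr2 and a GloSensor cGMP luciferase sensor, 1500/well, preloaded 2 h with 2% GloSensor reagent, compound 30 min, then 1 nM hNppC for 20 min. Antagonism from luminescence after versus baseline pre-read; LOPAC in 1:5 titrations.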

Assay [9] can be described thus: Identifying Small Molecule Inhibitors of Pancreatic Cancer Stem Cells (Panc1, Spheroid) (AID 1259359; active = well fitted curve in the direction sought with a large enough effect; an effect the other way counts as inactive or inconclusive;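 note: compound exposure lasted 48 h before reading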; note: potency is the fitted concentration of half-maximal effect). Summed up:
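Spheroids grown 14 days in stem cell media on nonadherent hydrogel before screening; cells attached 4 h, then compound exposure 48 h at 37C, 5% CO2. CellTiter-Glo luminescence normalized to DMSO (no inhibition) and no-cell wells (full inhibition).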

Values joined by “and” are separate entries in the source; they are usually repeats but may differ in a detail not shown here. Equal values may be shown once. Inconclusive results are not listed. A call without a number means that no potency is given here. Active and inactive are the calls of the source. Unless noted, calls come from the whole dose curve.

Atrial natriuretic peptide receptor 2 (Homo sapiens), sequence (P20594 whole entry, looked up): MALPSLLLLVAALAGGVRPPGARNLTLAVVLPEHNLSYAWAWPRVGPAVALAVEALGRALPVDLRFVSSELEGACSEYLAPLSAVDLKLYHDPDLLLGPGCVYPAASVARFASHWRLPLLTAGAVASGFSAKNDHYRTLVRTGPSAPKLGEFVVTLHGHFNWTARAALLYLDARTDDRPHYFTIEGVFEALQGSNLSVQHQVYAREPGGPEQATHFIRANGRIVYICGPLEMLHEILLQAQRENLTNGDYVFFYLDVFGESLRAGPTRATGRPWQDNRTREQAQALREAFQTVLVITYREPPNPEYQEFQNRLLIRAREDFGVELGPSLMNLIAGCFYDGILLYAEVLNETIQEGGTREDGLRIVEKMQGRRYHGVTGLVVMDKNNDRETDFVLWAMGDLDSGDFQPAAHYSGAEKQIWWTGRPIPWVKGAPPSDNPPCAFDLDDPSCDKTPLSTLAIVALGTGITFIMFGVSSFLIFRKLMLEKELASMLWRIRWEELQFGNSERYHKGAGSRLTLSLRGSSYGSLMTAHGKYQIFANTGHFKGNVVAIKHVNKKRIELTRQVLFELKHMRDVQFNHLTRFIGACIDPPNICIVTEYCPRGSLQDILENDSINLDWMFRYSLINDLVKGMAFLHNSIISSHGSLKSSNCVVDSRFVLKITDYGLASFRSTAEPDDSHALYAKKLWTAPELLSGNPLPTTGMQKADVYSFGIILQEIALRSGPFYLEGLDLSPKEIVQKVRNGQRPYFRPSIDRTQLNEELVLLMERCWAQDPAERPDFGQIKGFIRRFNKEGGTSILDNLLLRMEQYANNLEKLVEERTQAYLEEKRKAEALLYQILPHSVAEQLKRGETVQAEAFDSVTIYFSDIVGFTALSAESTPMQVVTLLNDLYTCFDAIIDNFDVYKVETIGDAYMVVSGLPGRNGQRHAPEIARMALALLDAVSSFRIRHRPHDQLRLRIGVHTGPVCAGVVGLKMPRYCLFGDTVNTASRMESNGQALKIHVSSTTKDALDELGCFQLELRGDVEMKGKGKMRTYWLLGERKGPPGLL
Atrial natriuretic peptide receptor 1 (Homo sapiens), sequence (P16066 whole entry, looked up): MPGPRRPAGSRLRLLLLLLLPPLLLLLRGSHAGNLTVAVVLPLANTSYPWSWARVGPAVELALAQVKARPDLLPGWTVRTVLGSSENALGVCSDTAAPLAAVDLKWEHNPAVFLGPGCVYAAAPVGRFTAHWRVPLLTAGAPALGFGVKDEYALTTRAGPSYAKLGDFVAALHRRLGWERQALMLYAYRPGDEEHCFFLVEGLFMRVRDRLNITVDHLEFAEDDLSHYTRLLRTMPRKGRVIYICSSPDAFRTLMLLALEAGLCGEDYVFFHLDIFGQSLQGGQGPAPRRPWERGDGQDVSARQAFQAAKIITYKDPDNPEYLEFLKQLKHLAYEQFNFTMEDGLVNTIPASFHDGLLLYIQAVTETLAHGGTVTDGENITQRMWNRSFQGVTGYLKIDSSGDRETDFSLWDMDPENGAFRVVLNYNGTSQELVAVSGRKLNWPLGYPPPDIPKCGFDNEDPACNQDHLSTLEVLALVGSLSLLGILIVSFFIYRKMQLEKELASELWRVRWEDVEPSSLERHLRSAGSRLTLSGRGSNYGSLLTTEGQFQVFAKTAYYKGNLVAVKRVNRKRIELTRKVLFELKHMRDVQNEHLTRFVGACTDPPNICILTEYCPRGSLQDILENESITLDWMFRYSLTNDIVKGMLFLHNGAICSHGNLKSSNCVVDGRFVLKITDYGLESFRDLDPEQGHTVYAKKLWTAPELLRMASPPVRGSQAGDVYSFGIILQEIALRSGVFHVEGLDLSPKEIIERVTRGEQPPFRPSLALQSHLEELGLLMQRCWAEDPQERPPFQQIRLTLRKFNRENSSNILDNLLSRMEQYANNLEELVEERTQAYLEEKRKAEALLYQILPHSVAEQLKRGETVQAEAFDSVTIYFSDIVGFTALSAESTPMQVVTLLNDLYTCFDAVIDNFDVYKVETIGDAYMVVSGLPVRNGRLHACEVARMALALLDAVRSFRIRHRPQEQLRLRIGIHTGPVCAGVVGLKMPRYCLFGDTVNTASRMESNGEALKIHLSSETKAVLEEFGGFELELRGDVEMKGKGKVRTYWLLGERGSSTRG

With `CCCS(=O)(=O)Nc1ccc(F)c(C(=O)c2c[nH]c3ncc(-c4ccc(Cl)cc4)cc23)c1F`, the Potency result in [1] and in assay [2] was “inactive” in each case.

Regarding `Nc1ncnc2nc(-c3ccc(N4CCOCC4)nc3)cc(-c3cccc(Br)c3)c12`, the Potency entry in assay [1], in assay [4], in assay [5], in assay [2] and in assay [8] was “inactive” each time. Besides, the IC50 (viability decrease) in assay [3] is 26.4 µM (active). For the same compound, the outcome in [6] and in assay [7] was inactive.

With `Cn1cnc2c(F)c(Nc3ccc(Br)cc3Cl)c(C(=O)NOCCO)cc21`, in assay [1], the Potency was 1.18 µM (active). In addition, the Potency entry in assay [2] was “inactive”.

As to `OCCn1cc(-c2cnc3nnn(Cc4ccc5ncccc5c4)c3n2)cn1`, the Potency entry in assay [1] and in assay [2] was “inactive” in each case.

With `Nc1nc2ccc(OC(F)(F)F)cc2s1`, the Potency result in assay [1] was “inactive”.

As to `CCC(=O)N[C@H]1CC[C@H](C(=O)N(C)c2ccc(-c3nc4ccccc4o3)cc2)C1`, the Potency in [9] is 3.72 µM (active).

As for `CCC(C)(C)C(=O)O[C@H]1C[C@@H](C)C=C2C=C[C@H](C)[C@H](CC[C@@H]3C[C@@H](O)CC(=O)O3)[C@H]21`, in assay [9], the Potency result was “inactive”.

Regarding `NCCc1ccc(O)c(O)c1`, the Potency result in assay [2] and in [8] was “inactive” in each case. The call in [6] and in assay [7] was inactive.

Turning to `CCn1cc(C(=O)O)c(=O)c2cc(F)c(N3CCNC(C)C3)c(F)c21` (stereo unspecified), the outcome in assay [6] and in assay [7] was inactive. Further, in [8], the Potency entry was “inactive”.

Take `Cc1[nH]c(=O)c(C#N)cc1-c1ccncc1`: the Potency entry in assay [2] and in assay [8] was “inactive” throughout. Also, in assay [7], the compound was called inactive.

Consider `O=C1CCC(N2C(=O)c3ccccc3C2=O)C(=O)N1` (stereo unspecified), for which the Potency entry in [2] and in assay [8] was “inactive” in each case. Besides, the compound was called inactive in assay [6] and in [7].

Regarding `CNC(=O)c1ccccc1Sc1ccc2c(/C=C/c3ccccn3)n[nH]c2c1`, in [2], the Potency is 18.4 µM (active) and 7.31 µM (active).

For the compound `O=c1[nH]cnc2[nH]ncc12`, the Potency entry in [2] and in assay [8] was “inactive” throughout. Also, the call in [6] and in [7] was inactive.

Take `Nc1nc2c(ncn2COCCO)c(=O)[nH]1`: in assay [6], the compound was classed as inactive. Besides, in assay [8], the Potency entry is “inactive”.

Take `O=NN(CCCl)C(=O)NCCCl`: the Potency result in assay [2] and in assay [8] was “inactive” in each case. Moreover, the compound was classed as inactive in assay [6] and in assay [7].

As to `Cc1ccc(N(CC2=NCCN2)c2cccc(O)c2)cc1`, the Potency entry in assay [2] and in assay [8] was “inactive” in each case. The outcome in [7] was inactive.

Regarding `CCCCNc1cc(C(=O)O)cc(S(N)(=O)=O)c1Oc1ccccc1`, the Potency result in assay [2] and in assay [8] was “inactive” throughout. The compound was called inactive in assay [6] and in assay [7].

Turning to `Oc1ccc(C2CNCCc3c2cc(O)c(O)c3Cl)cc1` (stereo unspecified), the result in [6] and in assay [7] was inactive. The Potency entry in [8] was “inactive”.

Take `Cc1ccccc1C(OCCN(C)C)c1ccccc1` (stereo unspecified): the Potency entry in [5], in assay [2] and in assay [8] was “inactive” in each case. Besides, the result in assay [6] and in assay [7] was inactive.

As for `CC(C[N+](C)(C)C)OC(N)=O` (stereo unspecified), the Potency result in assay [2] and in assay [8] was “inactive” each time. The compound was classed as inactive in assay [6] and in assay [7].

With `Clc1cccc(Cl)c1NC1=NCCN1`, the Potency result in assay [5], in assay [2] and in [8] was “inactive” in each case. Besides, the compound was called inactive in assay [6] and in assay [7].

`O=C(O)COCCN1CCN(C(c2ccccc2)c2ccc(Cl)cc2)CC1` (stereo unspecified): in [2], the Potency entry is “inactive”. In addition, the result in [6] and in assay [7] was inactive. For the same compound, the Potency in [8] is 13.1 µM (active).

As to `N[C@@H]1CONC1=O`, the call in assay [6] and in [7] was inactive. Also, the Potency entry in assay [8] was “inactive”.

Take `NS(=O)(=O)c1cc2c(cc1Cl)NC=NS2(=O)=O`: the Potency entry in [5], in assay [2] and in assay [8] was “inactive” in each case. Further, the call in [7] was inactive.

`N=c1nc(N2CCCCC2)cc(N)n1O`: the compound was called inactive in [7]. Also, the Potency entry in [8] is “inactive”.

In the case of `CCOC(=O)C1=C[C@]2(CC)CCCN3CCc4c(n1c1ccccc41)[C@@H]32`, the Potency in assay [2] is 26.4 µM (active). Moreover, the result in assay [6] and in [7] was inactive. The Potency result in assay [8] was “inactive”.

With `CC(C)NCC(O)COc1ccc(COCCOC(C)C)cc1` (stereo unspecified), the Potency entry in [2] and in assay [8] was “inactive” in each case. Further, the result in assay [6] and in assay [7] was inactive.

With `Cn1cnc([N+](=O)[O-])c1Sc1ncnc2nc[nH]c12`, in assay [2], the Potency was 4.61 µM (active) and 2 µM (active) and 833 nM (active). Also, the result in assay [6] and in assay [7] was inactive. Besides, in assay [8], the Potency entry was “inactive”.

On to `c1ccc([C@H]2CN3CCSC3=N2)cc1`, for which the Potency result in assay [2] and in assay [8] was “inactive” throughout. Moreover, the result in assay [6] was inactive.

For the compound `CCCC(CCC)C(=O)O`, the Potency entry in assay [2] and in [8] was “inactive” each time. Also, the outcome in [6] and in assay [7] was inactive.

In the case of `CNC[C@H](O)c1cccc(O)c1`, the Potency result in assay [5], in assay [2] and in assay [8] was “inactive” in each case. Further, the result in [6] and in assay [7] was inactive.

As for `NCCCC(N)(C(=O)O)C(F)F` (stereo unspecified), the Potency result in assay [2] and in assay [8] was “inactive” each time. Also, the call in assay [6] and in assay [7] was inactive.

As to `O=c1n(CCCN2CCN(c3cccc(Cl)c3)CC2)nc2ccccn12`, the Potency result in assay [2] and in [8] was “inactive” each time. In addition, the compound was called inactive in assay [6] and in [7].

As to `Cc1cnc(NC(=O)C2=C(O)c3ccccc3S(=O)(=O)N2C)s1`, the Potency result in [2] is “inactive”.

As to `Nc1ccc(S(=O)(=O)Nc2ccnn2-c2ccccc2)cc1`, the Potency result in assay [2] and in [8] was “inactive” each time. In addition, the result in assay [6] and in [7] was inactive.

Regarding `O=C1CCc2cc(OCCCCc3nnnn3C3CCCCC3)ccc2N1`, the Potency result in assay [2] and in assay [8] was “inactive” throughout. In addition, the outcome in [6] and in assay [7] was inactive.

Consider `CN1CCN(CCCN2c3ccccc3Sc3ccc(C(F)(F)F)cc32)CC1`, for which the Potency entry in assay [5] and in [2] was “inactive” throughout. The outcome in assay [7] was inactive.

On to `CCN(CC)CCCC(C)Nc1ccnc2cc(Cl)ccc12` (stereo unspecified), for which the Potency entry in assay [5], in assay [2] and in assay [8] was “inactive” in each case. For the same compound, the result in assay [7] was inactive.

In the case of `CCOC(=O)N1CCC(=C2c3ccc(Cl)cc3CCc3cccnc32)CC1`, the Potency entry in [5] and in assay [8] was “inactive” in each case. The compound was classed as inactive in assay [6] and in assay [7].
